{
  "source": "PubChem BioAssay AID488922",
  "about": "(Johns Hopkins Ion Channel Center, 2010)",
  "note": "The whole screen tested about 310,000 compounds, of which about 3,800 (1.2%) were called active.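 Rule for the calls: active = ratio B-score over 3 SD below the library mean, with starting fluorescence within 5 SD of its mean; inactive = the rest, inconclusive results apart.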 The full list was thinned out, with actives kept by preference.",
  "data": [
    {"molecular_target": "Potassium channel subfamily K member 9 (Homo sapiens) (UniProt Q9NPC2)", "sequence (Q9NPC2 whole entry, looked up)": "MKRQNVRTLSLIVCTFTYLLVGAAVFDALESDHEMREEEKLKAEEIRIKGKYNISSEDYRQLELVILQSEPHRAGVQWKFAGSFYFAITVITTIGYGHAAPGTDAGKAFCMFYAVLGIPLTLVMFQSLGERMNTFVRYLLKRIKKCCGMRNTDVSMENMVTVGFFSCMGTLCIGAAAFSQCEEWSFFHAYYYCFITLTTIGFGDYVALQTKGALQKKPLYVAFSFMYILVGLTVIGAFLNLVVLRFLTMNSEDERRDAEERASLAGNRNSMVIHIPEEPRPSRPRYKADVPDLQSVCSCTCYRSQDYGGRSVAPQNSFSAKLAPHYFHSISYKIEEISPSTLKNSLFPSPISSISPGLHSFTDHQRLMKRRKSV", "experiment": "KCNK9 potassium channel inhibitors, primary screen, HEK293 cells, thallium flux (AID 488922);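 for B-score: negative B-score means less thallium flux so channel inhibition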", "settings": "HEK293 KCNK9, FluxOR thallium flux fluorescence, at 10 µM; active compounds read low", "values": [
      {"smiles": "COC(=O)c1cn(CC(=O)NCc2cccs2)c2ccccc12", "B-score": "inactive"},
      {"smiles": "O=C(Cn1cc(C(=O)c2cccs2)c2ccccc21)NCc1cccs1", "B-score": "-13.5 (active)"},
      {"smiles": "O=C(CN1CCN(c2ccc(F)cc2)CC1)Nc1ccccc1", "B-score": "inactive"},
      {"smiles": "O=C(NCc1ccco1)c1ccc([N+](=O)[O-])cc1Cl", "B-score": "inactive"},
      {"smiles": "COc1ccc(/C=N/NC(=O)c2ccccc2)cc1OS(=O)(=O)c1ccccc1", "B-score": "inactive"},
      {"smiles": "O=C(CN(c1ccccc1)S(=O)(=O)c1ccc(Cl)cc1)Nc1ccccc1C(=O)N1CCCC1", "B-score": "inactive"},
      {"smiles": "Cc1onc(-c2ccccc2Cl)c1C(=O)OCc1nnc(-c2ccccc2)o1", "B-score": "inactive"},
      {"smiles": "CN1C2CCC1/C(=C\\c1ccccc1Cl)C(=O)/C2=C\\c1ccccc1Cl", "B-score": "-8.6 (active)"},
      {"smiles": "O=C(NCc1ccncc1)c1ccc(NS(=O)(=O)c2cccc([N+](=O)[O-])c2)cc1", "B-score": "inactive"},
      {"smiles": "OC(c1ccc(Cl)cc1)C(CN1CCOCC1)c1ccccc1", "note": "(configuration not stated)", "B-score": "inactive"},
      {"smiles": "Cn1ccs/c1=N\\S(=O)(=O)c1ccc(C(C)(C)C)cc1", "B-score": "inactive"},
      {"smiles": "COc1ccc(C(CCN(Cc2ccc(OC)c(OC)c2)C(=O)CCl)c2ccccc2)cc1", "note": "(configuration not stated)", "B-score": "-11 (active)"},
      {"smiles": "COc1cccc(NC(=O)N2CCCC2C(=O)NC2CCCCC2)c1", "note": "(configuration not stated)", "B-score": "inactive"},
      {"smiles": "CN(C(=O)c1cccc(OC2CCN(S(=O)(=O)N(C)C)CC2)c1)C1CCOC1", "note": "(configuration not stated)", "B-score": "inactive"},
      {"smiles": "COc1ccc(NC(=O)C(CC(C)C)NS(=O)(=O)c2ccc3c(c2)CCN3C(C)=O)cc1OC", "note": "(configuration not stated)", "B-score": "inactive"},
      {"smiles": "CCCCC(=O)Nc1c2c(nn1-c1ccc([N+](=O)[O-])cc1)CS(=O)(=O)C2", "B-score": "inactive"},
      {"smiles": "Cc1ccc(S(=O)(=O)N(CC(=O)Nc2cccnc2)c2ccc(Br)cc2)cc1", "B-score": "inactive"},
      {"smiles": "COc1cccc(CC2(CO)CCCN(Cc3ccc(OC(F)F)cc3)C2)c1", "note": "(configuration not stated)", "B-score": "inactive"},
      {"smiles": "COc1cc(OC)cc(-c2cc3nc(C4CCN(C(=O)OC(C)(C)C)CC4)cc(=O)n3[nH]2)c1", "B-score": "inactive"},
      {"smiles": "O=C(/C=C/c1cccc(C(F)(F)F)c1)N1CCN(c2ccccn2)CC1", "B-score": "inactive"},
      {"smiles": "O=C(COc1ccc2ccccc2c1)N1CCN(C(=O)c2cccs2)CC1", "B-score": "inactive"},
      {"smiles": "O=C(Nc1cccc(Cl)c1)Nc1ccccc1NS(=O)(=O)c1cccs1", "B-score": "-7.87 (active)"},
      {"smiles": "Cc1ccc(-c2csc(NCCc3nc4cc(Cl)c(Cl)cc4n3CCOCCO)n2)cc1", "B-score": "-9.6 (active)"},
      {"smiles": "CC(=O)Nc1ccc(NC(=O)CN2C(=O)COc3ccc(S(=O)(=O)N4CCCCC4)cc32)cc1", "B-score": "inactive"},
      {"smiles": "O=[N+]([O-])c1c(NCCO)cc(Sc2nc3ccccc3s2)c2nonc12", "B-score": "inactive"},
      {"smiles": "CC(C)(C)NC(=O)COC(=O)c1cc(Br)ccc1Cl", "B-score": "inactive"},
      {"smiles": "CSc1ccc(/C=C/C(=O)NC23CC4CC(CC(C4)C2)C3)cc1", "B-score": "inactive"},
      {"smiles": "Cc1nc(N2CCN(c3ccccn3)CC2)c2c(C)c(C(=O)Nc3ccc(F)c(Cl)c3)sc2n1", "B-score": "-10.3 (active)"},
      {"smiles": "CCOC(=O)c1sc(=S)n2c1[nH]c(=O)c1ccc(C(=O)OC)cc12", "B-score": "inactive"},
      {"smiles": "Cc1ccccc1N1CCN(CC(=O)NCc2ccc(Cl)cc2)CC1", "B-score": "inactive"},
      {"smiles": "COCc1cc(C(C)=O)ccc1OC", "B-score": "inactive"},
      {"smiles": "OCC[C@H]1C[C@H](O)[C@@H](O)[C@]2(CCCCO2)O1", "B-score": "inactive"},
      {"smiles": "Cc1cs/c(=N\\N=C\\c2ccc(O)cc2)n1Cc1ccco1", "B-score": "-6.66 (active)"},
      {"smiles": "CNC(=O)c1sc(Nc2ccc(OCc3ccccc3)cc2)nc1C", "B-score": "inactive"},
      {"smiles": "COc1cc(OC)cc(C(=O)OCC(=O)Nc2sccc2C(N)=O)c1", "B-score": "inactive"},
      {"smiles": "O=C(COc1ccc(Cl)cc1Cl)N/N=C/c1ccccn1", "B-score": "-9.19 (active)"},
      {"smiles": "Cc1c(/C=N\\NC(=O)c2cc3ccccc3o2)c2ccccc2n1C", "B-score": "-6.85 (active)"},
      {"smiles": "O=C(COC(=O)c1ccccc1SCC(=O)NC1CCCCC1)NC1CCCCC1", "B-score": "inactive"},
      {"smiles": "O=C(CCc1n[nH]c(=O)[nH]c1=O)N/N=C/c1ccc(Br)o1", "B-score": "inactive"},
      {"smiles": "CCOc1ccc(NC(=O)CN(C)C(=O)COc2cccc(CC)c2)cc1OCC", "B-score": "inactive"},
      {"smiles": "Cc1cc(C=O)c(C)n1-c1ccc(NC2CCCCC2)c([N+](=O)[O-])c1", "B-score": "-24.9 (active)"},
      {"smiles": "O=S(=O)(NCC1CCCO1)c1cnc(Cl)c(Cl)c1", "note": "(configuration not stated)", "B-score": "inactive"},
      {"smiles": "COc1ccc(-c2nnn(CC(=O)N(CCO)C(C(=O)NC3CCCC3)c3ccc(F)cc3)n2)cc1", "note": "(configuration not stated)", "B-score": "inactive"},
      {"smiles": "COc1ccc2c3c(c(=O)oc2c1OCC(=O)C(C)(C)C)CCCC3", "B-score": "inactive"},
      {"smiles": "COc1ccc2nc(Nc3nc(-c4cc5ccccc5oc4=O)cs3)sc2c1", "B-score": "-6.66 (active)"},
      {"smiles": "Cc1ccc(OCc2nc3ccccc3n2C)cc1", "B-score": "inactive"},
      {"smiles": "O=C(CN1CCCCCC1)NCCN1C(=O)S/C(=C\\c2ccccc2Cl)C1=O", "B-score": "inactive"},
      {"smiles": "Cc1ccc(C2=NN(C)c3nc4ccccc4n3C2)cc1", "B-score": "-8.17 (active)"},
      {"smiles": "Brc1ccc(-c2csc(N/N=C/c3ccc4c(c3)OCO4)n2)cc1", "B-score": "inactive"},
      {"smiles": "CN=C1SC(CC(=O)Nc2ccc(C(=O)O)cc2)C(=O)N1C", "note": "(configuration not stated)", "B-score": "inactive"},
      {"smiles": "O=S(=O)(Cc1noc(-c2ccc(OC(F)(F)F)cc2)n1)c1ccc(F)cc1", "B-score": "inactive"},
      {"smiles": "CSc1cccc(NC(=S)N(Cc2ccccc2)Cc2ccccn2)c1", "B-score": "inactive"},
      {"smiles": "N#Cc1c(NCCO)ccc([N+](=O)[O-])c1NCCO", "B-score": "inactive"},
      {"smiles": "Cc1ccc(C)c(NC(=O)CSc2nc3c(oc4ccccc43)c(=O)n2-c2ccccc2)c1", "B-score": "-7.91 (active)"},
      {"smiles": "Cc1cc(C)n(CCNS(=O)(=O)c2ccc(Cl)cc2)n1", "B-score": "inactive"},
      {"smiles": "O=C(Cc1cccs1)N(CC1CCCO1)C1(C(=O)NC2CCCCC2)CCCCC1", "note": "(configuration not stated)", "B-score": "inactive"},
      {"smiles": "CCc1ccc(NC(=O)NC(C)c2ccc3c(c2)OCO3)cc1", "note": "(configuration not stated)", "B-score": "inactive"},
      {"smiles": "CN(C)c1ccc(/C=N/N(Cc2ccccc2)c2ccccc2)cc1", "B-score": "inactive"},
      {"smiles": "CCN(c1ccccc1)S(=O)(=O)c1cc2c(cc1C)n(C)c(=O)c(=O)n2C", "B-score": "inactive"},
      {"smiles": "COc1cc(C(=O)NCC(=O)N2CC=C(c3ccccc3)CC2)cc(OC)c1OC", "B-score": "inactive"},
      {"smiles": "O=c1cc(Cl)c2ccccc2n1-c1ccccc1", "B-score": "inactive"},
      {"smiles": "CC(C)CNC(=O)C(=O)NCC(c1ccc2c(c1)OCO2)N1CCOCC1", "note": "(configuration not stated)", "B-score": "inactive"},
      {"smiles": "O=C(Oc1ccc(Br)cc1C(=S)N1CCOCC1)c1cccc([N+](=O)[O-])c1", "B-score": "-16.4 (active)"},
      {"smiles": "COc1ccc(-c2nc(N)ncc2-c2ccc(Cl)cc2)c(O)c1", "B-score": "inactive"},
      {"smiles": "O=C(COC(=O)c1ncc(Cl)c(Cl)c1Cl)NC1CCS(=O)(=O)C1", "note": "(configuration not stated)", "B-score": "inactive"},
      {"smiles": "CC(c1ccccc1)n1c(NCCCn2ccnc2)nc2c1c(=O)[nH]c(=O)n2C", "note": "(configuration not stated)", "B-score": "inactive"},
      {"smiles": "N#CCOc1ccc(C2=NO[C@@H]3[C@@H]4C[C@@H]([C@H]5C(=O)N(c6ccc7c(c6)OCO7)C(=O)[C@@H]45)[C@H]23)cc1", "B-score": "inactive"}
    ]}
  ]
}
